# In PubChem BioAssay:
# Activity calls are given as the source filed them. Unless noted, the rule behind the calls is not given here.
# How the values were obtained:
# [1] = tested on: Wnt5a (protein binding on small-molecule microarray); test: small molecules binding Wnt5a protein – biophysical, small-molecule microarray, 635/667 nm fluorescence, primary screen (AID 1142); details: 635 nm fluorescence, higher = more signal;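 note: fluorescence read at 667 nm with signal to noise per printed feature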
# [2] = ATP-based viability of Huh7 replicon cells – cell-based, CellTiter-Glo luminescence, basal, 48 h, cytotoxicity control for HCV replication inhibitor project, primary screen (AID 1143); details: higher = more signal, called active from +8 up or from −8 down;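 note: Huh7 hepatoma cells carrying a hepatitis C replication reporter with no stimulus; test concentration not given here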
# [3] = Pseudomonas biofilm growth suppression – PAO1 strain, BacTiter-Glo luminescence, LB-PBS, primary screen (AID 1144); details: P. aeruginosa PAO1 biofilm, 12 h, higher = more signal
# [4] = basal CRE-LacZ reporter activity in PC12 – cell-based, unstimulated, primary screen (AID 1145); details: no forskolin, luminescence, 4.5 h, higher = more signal, called active from +8 up or from −8 down
# [5] = forskolin-driven CRE-LacZ activity in PC12 – cell-based, CRE-LacZ reporter, forskolin-stimulated, primary screen (AID 1146); details: luminescence, 4.5 h, higher = more signal, called active from +8 up or from −8 down;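 note: PC12 cells with 6xCRE LacZ reporter stimulated by forskolin 10 µM; beta-galactosidase reporter signal reflecting CREB driven transcription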
# [6] = molecular target: Streptavidin (Streptomyces avidinii) (UniProt P22629); test: compounds binding control protein streptavidin – biophysical, small-molecule microarray, 635/667 nm fluorescence, artefact control for SMM compound annotation, primary screen (AID 1147); details: higher = more signal;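 note: signal reflects streptavidin binding to arrayed compounds as a control protein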
# Streptavidin (Streptomyces avidinii), sequence (P22629 whole entry, looked up): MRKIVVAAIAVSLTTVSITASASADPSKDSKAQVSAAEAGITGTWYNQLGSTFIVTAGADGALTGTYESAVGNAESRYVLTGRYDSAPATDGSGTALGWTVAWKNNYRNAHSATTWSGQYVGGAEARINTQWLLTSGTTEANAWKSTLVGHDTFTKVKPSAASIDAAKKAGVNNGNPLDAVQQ
# [7] = probe aInhba binding on compound microarray – biochemical, small-molecule microarray, 635/667 nm fluorescence, primary screen (AID 1148); details: higher = more signal;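 note: score merges 667nm spot fluorescence with signal-to-noise for antibody binding to printed compounds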
# Torsin-1A (Homo sapiens) [8] = molecular target: Torsin-1A (Homo sapiens) (UniProt O14656); test: TOR1A wild-type binding on microarray – cell lysate, small-molecule microarray, lysate, 635/667 nm, primary screen (AID 1149); details: COS7 hTOR1A-WT lysate, 635 nm fluorescence, higher = more signal
# Torsin-1A (Homo sapiens), sequence (O14656 whole entry, looked up): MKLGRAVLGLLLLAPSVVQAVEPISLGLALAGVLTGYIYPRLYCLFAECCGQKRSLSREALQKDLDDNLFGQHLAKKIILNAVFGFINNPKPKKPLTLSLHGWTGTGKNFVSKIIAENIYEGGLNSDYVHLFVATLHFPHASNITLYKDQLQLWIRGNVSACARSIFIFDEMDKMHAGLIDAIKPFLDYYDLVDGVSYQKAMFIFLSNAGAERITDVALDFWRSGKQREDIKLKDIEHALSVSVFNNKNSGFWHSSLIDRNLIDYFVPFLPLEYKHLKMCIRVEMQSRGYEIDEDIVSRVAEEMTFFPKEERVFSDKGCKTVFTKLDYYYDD
# Torsin-1A (Homo sapiens) [9] = molecular target: Torsin-1A (Homo sapiens) (UniProt O14656); test: torsin A mutant lysate binding on microarrays – cell lysate, small-molecule microarray, COS7 lysate, 635/667 nm fluorescence, primary screen (AID 1150); details: COS7 hTOR1A mutant lysate, 635 nm fluorescence, higher = more signal;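 note: score pools 667 nm emission and signal to noise measuring lysate protein binding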
# [10] = tested on: Sonic hedgehog protein (Shh); test: Sonic hedgehog microarray binding compounds – biochemical, small-molecule microarray, 635/667 nm fluorescence, primary screen (AID 1151); details: 635 nm fluorescence, higher = more signal;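 note: Shh protein binding to compounds spotted on small-molecule microarray slides; score combines spot fluorescence intensity with signal-to-noise across triplicate slides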
SMILES,composite z-score [1],z-score [2],z-score [3],z-score [4],z-score [5],composite z-score [6],composite z-score [7],composite z-score (Torsin-1A (Homo sapiens) [8]),composite z-score (Torsin-1A (Homo sapiens) [9]),composite z-score [10]
COC(=O)c1ccc(OC)c(/C=C\CC(OC(=O)c2ccncc2)c2ccccc2)c1 (stereo not given),0.114,-3.7 (inactive),-0.526 (inactive),12.5 (active),-1.88 (inactive),1.79,-0.154,0.217,0.292,1.14
CCOC(=O)C=C1C[C@@H](c2cccc([N+](=O)[O-])c2)O[C@@H](c2cccc([N+](=O)[O-])c2)O1,0.719,-3.18 (inactive),0.397 (inactive),-0.527 (inactive),-0.495 (inactive),0.865,0.503,0.167,0.582,0.147
[N-]=[N+]=NCc1ccccc1[C@H]1OC(c2ccc(OCCCO)cc2)=N[C@@]1(Cc1ccccc1N=[N+]=[N-])C(=O)O,0.322,-1.16 (inactive),0.159 (inactive),-0.137 (inactive),-0.763 (inactive),1.55,0.147,0.136,0.691,-0.141
O=C(O)C1=CC[C@H]2C(=O)N(c3ccccc3)C(=O)[C@@H]12,0.144,0.704 (inactive),0.317 (inactive),0.173 (inactive),0.676 (inactive),1.22,0.0448,1,0.448,-0.323
[N-]=[N+]=Nc1ccccc1C[C@@]1(C(=O)NCC(O)CO)N=C(c2ccc(OCCCO)cc2)O[C@@H]1c1ccccc1N=[N+]=[N-] (stereo not given in full),1.28,-4.99 (inactive),-0.0717 (inactive),0.825 (inactive),-1.42 (inactive),1.23,-0.0504,1.53,0.0816,-0.59
C=C[C@@H](CO)NS(=O)(=O)c1ccc(Br)cc1,0.236,-2.14 (inactive),-1.74 (inactive),1.54 (inactive),-0.52 (inactive),-0.232,-0.154,-0.0176,-0.354,-0.317
COCCCNC(=O)[C@@]1(c2ccc([N+](=O)[O-])cc2)CC(=O)N(C2CCCCC2)[C@@H]1c1ccc(CO)cc1I,0.0398,-3.87 (inactive),0.239 (inactive),0.414 (inactive),-0.543 (inactive),-0.16,0.0575,0.95,1.39,1.81
O=C1NC(=O)C2C1C=CC(C(O)C(O)CO)N2Nc1ccccn1 (stereo not given),0.146,0.165 (inactive),-0.893 (inactive),0.0603 (inactive),0.0702 (inactive),0.0832,-0.168,0.435,0.344,0.199
COC(=O)[C@@]1(Cc2ccccc2)[C@H]2c3cc(C(=O)N(C)C)n(Cc4ccc(Cl)c(C(F)(F)F)c4)c3C[C@H]2CN1C(=O)c1ccccc1,0.498,-3.79 (inactive),0.821 (inactive),0.583 (inactive),-0.244 (inactive),1.56,0.63,-0.172,0.0947,1.31
COCCOC(=O)N1C(=O)[C@@]2(c3cc(C#CC4(O)CCCCCC4)ccc31)[C@H](C(N)=O)[C@H]1C(=O)O[C@H](c3ccccc3)[C@H](c3ccccc3)N1[C@@H]2c1ccc(OCCO)cc1,0.309,-4.36 (inactive),-0.295 (inactive),0.362 (inactive),0.0846 (inactive),0.84,0.201,0.838,0.637,1.24
O=C(CS)NCCCCCCNC(=O)[C@H]1C[C@H]2C(=O)NCC(=O)N2[C@H]1c1cccc(OCCO)c1,0.497,-2.15 (inactive),-0.525 (inactive),0.0084 (inactive),-0.963 (inactive),-0.127,-0.226,0.168,0.442,1.54
CN1C2C=C(c3ccc(CO)cc3)C(C3C(=O)N(C(N)=O)C(=O)C32)C1C1CC1 (stereo not given),-0.392,0.547 (inactive),-0.522 (inactive),-0.35 (inactive),0.527 (inactive),0.0747,-0.271,0.0973,0.0517,-0.104
COC(=O)[C@@]1(Cc2ccc(F)cc2)[C@H]2c3cc(C(=O)N(C)C)n(Cc4ccc(C(F)(F)F)nc4)c3C[C@H]2CN1C(=O)c1ccccc1,0.381,-3.01 (inactive),0.857 (inactive),1.91 (inactive),1.13 (inactive),1.55,0.36,0.516,0.717,0.521
CS(=O)(=O)CCOC(=O)C1=CC(CCCO)=CC(C2CC2)N(Cc2sc3ccccc3c2Cl)C=C1C(=O)OCCS(C)(=O)=O (stereo not given),0.296,-2.27 (inactive),-0.15 (inactive),2.57 (inactive),-0.655 (inactive),1.41,0.523,1.15,1.48,1.41
C=C(COC)/C(=C/C[C@@H](OC(C)=O)c1cccc(OCCO)c1)c1cnc2ccccc2c1,0.603,-2.14 (inactive),0.0432 (inactive),2.53 (inactive),-0.444 (inactive),0.897,-0.0131,0.14,0.499,1.83
CCCCC(=C=CC[C@H](O)c1cccc(OCCO)c1)C[C@H](O)c1cc(Cl)cc(Cl)c1O,0.252,-0.705 (inactive),-0.915 (inactive),1.66 (inactive),0.0904 (inactive),0.428,-0.0675,0.437,0.906,1.84
COCCCNC(=O)[C@@]1(Cc2ccccc2I)c2ccccc2C(=O)N(Cc2ccccc2C(F)(F)F)[C@H]1c1ccc(CO)cc1,-0.347,-2.13 (inactive),-0.528 (inactive),-0.619 (inactive),1.15 (inactive),-0.253,-0.016,0.0167,-0.0514,-0.414
COC(=O)[C@H]1N=C(c2ccc(OCCCO)cc2)O[C@H]1c1ccccc1N=[N+]=[N-],0.563,-2.38 (inactive),-0.17 (inactive),1.18 (inactive),0.226 (inactive),0.489,0.317,0.698,0.175,-0.207
CCN1C(=O)C2CC(=O)C3C(CN(S(=O)(=O)c4ccc(C)cc4)C3c3ccc(C)cc3)C2C1=O (stereo not given),0.235,-1.49 (inactive),1.03 (inactive),-0.676 (inactive),-0.202 (inactive),0.851,-0.0471,0.364,0.915,0.184
O=C1N(Cc2ccccc2)c2ccccc2C[C@@]12N=C(c1ccc(OCCCO)cc1)O[C@H]2c1ccccc1,0.378,-3.89 (inactive),-0.34 (inactive),1.87 (inactive),-0.483 (inactive),0.798,-0.0963,-0.133,0.318,1.34
O=C1O[C@@H](c2ccccc2)[C@@H](c2ccccc2)N2[C@@H](c3ccc(OCCO)cc3)[C@]3(C(=O)Nc4ccc(C#CC5=CCCCC5)cc43)[C@@H](C(=O)Nc3nc4ccccc4s3)[C@H]12,0.256,-1.89 (inactive),-1.2 (inactive),-0.698 (inactive),-0.797 (inactive),0.549,-0.145,-0.0561,0.0025,1.43
CCOC(=O)C1=CCC(c2cccn2C(=O)OC(C)(C)C)N(S(=O)(=O)c2ccc(C)cc2)C1 (stereo not given),0.0845,-4.35 (inactive),0.0401 (inactive),0.136 (inactive),19.4 (active),1.99,0.18,0.0444,0.461,0.157
CCOC(=O)C[C@H]1[C@H](OC(=O)c2cc3ccccc3oc2=O)[C@@H](NC(=O)c2ccc(-c3ccccc3)cc2)c2cc(OCCCO)ccc2N1C(=O)Cc1ccc(OC)cc1,0.391,-0.346 (inactive),-0.301 (inactive),0.666 (inactive),0.0179 (inactive),0.385,-0.0095,0.195,0.775,0.989
CC(=O)NCCCC[C@@H]1NC(=O)[C@H]2C[C@@H](C(=O)O)[C@@H](c3cccc(OCCO)c3)N2C1=O,0.847,-0.353 (inactive),-0.814 (inactive),1.94 (inactive),0.0364 (inactive),1.62,-0.153,1.33,1.24,1.59
COC(=O)C(CC#Cc1ccc2c(c1)[C@]1(C(=O)N2)[C@H](C(=O)NC[C@H](O)c2ccccc2)[C@H]2C(=O)O[C@H](c3ccccc3)[C@H](c3ccccc3)N2[C@@H]1c1ccc(O)cc1)C(=O)OC,-0.174,-0.187 (inactive),1.07 (inactive),0.488 (inactive),-0.517 (inactive),-0.765,-0.0736,-0.93,-0.62,0.21
COC(=O)[C@@]1(Cc2ccc(OC)cc2)[C@@H]2[C@@H](CC(=O)[C@H]2CC(=O)C(=O)N(C)C)CN1C(=O)c1ccccc1,2.06,-3.89 (inactive),0.327 (inactive),0.39 (inactive),0.247 (inactive),1.79,1.83,-0.0909,0.452,0.326
COc1ccc(CCNC(=O)[C@@]2(c3ccc([N+](=O)[O-])cc3)CC(=O)N(C3CCCCC3)[C@@H]2c2ccc(CO)cc2I)cc1,1.07,-4.72 (inactive),1.02 (inactive),0.441 (inactive),0.0398 (inactive),-0.0827,-0.0695,0.628,0.0294,0.575
